Laboratory results: ChEMBL document CHEMBL4513216, “Probing the Open Global Health Chemical Diversity Library for Multistage-Active Starting Points for Next-Generation Antimalarials” (ACS Infect Dis, 2020)
Screen size: about 69,000 compounds; about 8,600 (12%) showed an effect of 50% or more. Many of the other results were omitted from the sample, so strong results are more common in it than they were.

Test system: Plasmodium berghei
Experiment: Screen against P. berghei liver stage (PbLuc), transformed with Luciferase, at 10uM
Format: functional, HepG2
Details: tested at 10 uM

How did the INHIBITION turn out when `CN(CC(=O)NS(=O)(=O)c1cccs1)Cc1ccccc1` was run?
Its INHIBITION is 32%.

How did the INHIBITION turn out when `O=C(c1ccc(F)cc1)N1CCN2C[C@H](Oc3cccnc3)C[C@H]2C1` was run?
Its INHIBITION is 44.2%.

For `Cc1oc(-c2nc(C#N)c(NC3CC3)o2)cc1S(=O)(=O)N1CCCC1`, which INHIBITION is on record?
The INHIBITION was 25.8%.

How did the INHIBITION turn out when `N#Cc1cccc(CN(CCO)Cc2ccsc2)c1` was run?
The INHIBITION was 33.4%.

With `C[C@H]1CN2C[C@H](O)CC2CN1Cc1ccc2nccnc2c1` (stereo partly specified) as the compound, how does the INHIBITION read?
The INHIBITION was 17.4%.

How did the INHIBITION turn out when `CCOCc1cnc2n1CCN(C(=O)Cc1cccs1)C2C` (stereo unspecified) was run?
Its INHIBITION is 34.6%.

For `CS(=O)(=O)c1ccccc1C(=O)NCC1Cc2ccccc2O1` (stereo unspecified), which INHIBITION is on record?
Its INHIBITION is -9.76%.

With `CCCn1cc(CN2CCOCC2c2[nH]ncc2C)cn1` (stereo unspecified) as the compound, how does the INHIBITION read?
The INHIBITION was 6.2%.

`O=C(CCC1CCCO1)NCCCO` (stereo unspecified) was tested. Which INHIBITION did it give?
Its INHIBITION is 51%.

With `Cc1ccc(NC2CCN(C(=O)COc3ccccc3)CC2)nn1` as the compound, how does the INHIBITION read?
Its INHIBITION is -29.7%.

With `CN1CCC(CN(C)C(=O)c2cc(C3CCCN3C)ccn2)CC1` (stereo unspecified) as the compound, how does the INHIBITION read?
The INHIBITION was -12.9%.

For `Cc1cc(C)n(CC2CN(CC(=O)N3CCC3)CCO2)n1` (stereo unspecified), which INHIBITION is on record?
Its INHIBITION is 8.64%.

How did the INHIBITION turn out when `COCCCn1ccc(NC(=O)NCc2cccc(N(C)C)c2)n1` was run?
Its INHIBITION is 21.5%.

For `CC(=O)N(Cc1ncc(C(C)C)o1)C1CCN(CC2CCC2)C1` (stereo unspecified), which INHIBITION is on record?
Its INHIBITION is 32.65%.

`CCC(CO)N(C/C(C)=C/c1ccco1)Cc1ccccn1` (stereo unspecified) was tested. Which INHIBITION did it give?
Its INHIBITION is 8.64%.

For `CCOc1ccc(CN(C)C2CCN(c3cc(C)nn3C)C2=O)cc1` (stereo unspecified), which INHIBITION is on record?
Its INHIBITION is 24.7%.

How did the INHIBITION turn out when `CCCN(CC(=O)OC)S(=O)(=O)c1cnc2c(c1)c(C)nn2C` was run?
Its INHIBITION is 57.6%.

Which INHIBITION does the source give for `Cn1cc(CN2CC[C@H]3C[C@@H](c4nc(C5CC5)cs4)O[C@@H]3C2)cn1` here?
Its INHIBITION is 47%.

How did the INHIBITION turn out when `CN(Cc1ccc(Cl)c(F)c1)C(=O)CCc1ccncc1` was run?
Its INHIBITION is 56.5%.

Which INHIBITION does the source give for `COCC(=O)N1CC[C@H]2C[C@H](C)O[C@@H]2C1` here?
The INHIBITION was 38.1%.

For `Cn1cc(C(O)CNC(=O)Nc2cc(F)ccc2-n2cccn2)cn1` (stereo unspecified), which INHIBITION is on record?
The INHIBITION was 23.4%.

`CN(Cc1cccnc1)[C@@H]1CN(Cc2nccn2C)[C@@H]2CCCO[C@H]12` was tested. Which INHIBITION did it give?
The INHIBITION was -27%.

Which INHIBITION does the source give for `CSCC(=O)N(C)Cc1cnn(-c2ccc(F)cc2)c1` here?
Its INHIBITION is 13%.

With `CCC(=O)NC1CCCN(Cc2ccc(-n3ccnc3)cc2)C1` (stereo unspecified) as the compound, how does the INHIBITION read?
The INHIBITION was 41.5%.

With `O=C(Cc1ccc(F)cc1)N1CCCCC1c1ccn2ccnc2n1` (stereo unspecified) as the compound, how does the INHIBITION read?
The INHIBITION was 7.39%.

With `CCc1nn(C)c(Cl)c1CN1CCN(c2nc(C(N)=O)cs2)CC1` as the compound, how does the INHIBITION read?
Its INHIBITION is 24.1%.

`CC(C)CN1CC(c2nc(-c3ccsc3)c[nH]2)CC1=O` (stereo unspecified) was tested. Which INHIBITION did it give?
The INHIBITION was 53.3%.

With `O=C(c1cc(=O)n(-c2ccccc2)[nH]1)N1CCOC(C(F)(F)F)C1` (stereo unspecified) as the compound, how does the INHIBITION read?
Its INHIBITION is 63.6%.

For `CC(C)(C)c1nc(CN2CCCC(Cn3cncn3)C2)cs1` (stereo unspecified), which INHIBITION is on record?
Its INHIBITION is 61.7%.

For `CN(C)Cc1cc(=O)n2c(n1)CN(C(=O)Cc1ccsc1)CCC2`, which INHIBITION is on record?
The INHIBITION was 33.5%.

For `O=C1CC2(CCCNC2)C(=O)N1Cc1cccc(Cl)c1` (stereo unspecified), which INHIBITION is on record?
Its INHIBITION is -4.82%.

`CN(C)C(=O)NCc1cc(=O)n2c(n1)CN(Cc1ccoc1)CCC2` was tested. Which INHIBITION did it give?
The INHIBITION was 5.41%.

How did the INHIBITION turn out when `CCC(Nc1nc(C(C)C)nc2c1cnn2C)c1ccc(O)cc1` (stereo unspecified) was run?
Its INHIBITION is 15.5%.

For `O=C(NCCNc1ncccn1)c1scnc1Cl`, which INHIBITION is on record?
Its INHIBITION is 11.9%.

Which INHIBITION does the source give for `COc1ccc(NC(=O)Cc2c(C)nn(C)c2C)cc1F` here?
The INHIBITION was 47.3%.

`O=C(c1ccc(C2CCCO2)s1)N1CCOCC1` (stereo unspecified) was tested. Which INHIBITION did it give?
The INHIBITION was -48.4%.

For `COCCNC(=O)[C@H]1CC[C@@H]2[C@@H](CCN2c2ncc(F)cn2)O1`, which INHIBITION is on record?
Its INHIBITION is 0.734%.

How did the INHIBITION turn out when `Cn1cc(N2CC3(CCN(Cc4nccn4C)C3)CC2=O)cn1` (stereo unspecified) was run?
The INHIBITION was 14.8%.

With `CN1CCC(N(CCc2ccccc2)C(=O)c2ccc(CO)cc2)CC1` as the compound, how does the INHIBITION read?
The INHIBITION was 25.2%.

How did the INHIBITION turn out when `Cc1cccc2c1nc1n2[C@@H](CNC2CCCCC2)COC1` was run?
Its INHIBITION is 51%.

For `Cc1cccc(S(=O)(=O)N2C[C@@H]3C[C@H](C(=O)NCC(C)C)[C@H](C2)O3)c1`, which INHIBITION is on record?
The INHIBITION was 45.2%.

`CN(Cc1ccco1)C(=O)NC(Cn1ccnc1)C(C)(C)C` (stereo unspecified) was tested. Which INHIBITION did it give?
Its INHIBITION is -27.8%.

With `COc1c(CNC(c2ccccc2F)c2nccn2C)c(C)nn1C` (stereo unspecified) as the compound, how does the INHIBITION read?
Its INHIBITION is 2.95%.

For `O=C([C@H]1C[C@H]2OCC[C@H]2N(Cc2ccccn2)C1)N1CCCCO1`, which INHIBITION is on record?
Its INHIBITION is 5.44%.

With `Cn1nc(C(=O)NCc2ccc(Cl)cc2)c2c1CCS(=O)(=O)C2` as the compound, how does the INHIBITION read?
The INHIBITION was 53.2%.

With `CS(=O)(=O)N1CCCC12CCN(Cc1nccs1)C2` (stereo unspecified) as the compound, how does the INHIBITION read?
The INHIBITION was -0.804%.

Which INHIBITION does the source give for `CC(C)(O)CCc1cccc(C(=O)NCc2nccs2)c1` here?
Its INHIBITION is 56.3%.

How did the INHIBITION turn out when `N#Cc1cccc(N2CCC(CO)(CCCc3ccccc3)CC2)n1` was run?
Its INHIBITION is 22%.

With `Cc1nc(CN(C)C(=O)CN(C)C)nc2c1CCC(=O)N2CCC(C)C` as the compound, how does the INHIBITION read?
Its INHIBITION is 7.43%.

Which INHIBITION does the source give for `Cc1nn(C)c(N(C)C)c1CNCC(O)COc1cccc(F)c1` (stereo unspecified) here?
Its INHIBITION is 83.2%.

Which INHIBITION does the source give for `CCc1ccc(CN2CCC(c3ccccc3C(=O)O)C2)nc1` (stereo unspecified) here?
Its INHIBITION is -8.66%.

Which INHIBITION does the source give for `CS(=O)(=O)CCN1C[C@H](NC(=O)c2cnc(O)cn2)[C@@H](C2CC2)C1` here?
Its INHIBITION is -3.43%.

With `CCc1cc(NCC(O)CN2CCCC2)ncn1` (stereo unspecified) as the compound, how does the INHIBITION read?
Its INHIBITION is 18.5%.

`O=C(NC[C@H]1C[C@@H]2CCN1C[C@@H]2CN1CCOCC1)Nc1ccsc1` was tested. Which INHIBITION did it give?
The INHIBITION was 41.1%.

`CN(Cc1ccnc2ccccc12)C1CCS(=O)(=O)C1` (stereo unspecified) was tested. Which INHIBITION did it give?
The INHIBITION was 45.2%.

Which INHIBITION does the source give for `Cc1ccc(C(=O)N(Cc2cccc(F)c2)C2CC2)c(=O)[nH]1` here?
The INHIBITION was -30.7%.

For `COCCN1CCC(c2nc3ccc(N4CCCC4)cn3n2)CC1`, which INHIBITION is on record?
The INHIBITION was 52%.

For `CN(Cc1ccc2c(c1)OCO2)Cc1nc(-c2ccco2)no1`, which INHIBITION is on record?
The INHIBITION was 15%.

How did the INHIBITION turn out when `CN(CCc1ccccn1)C(=O)C1Cc2ccccc2CN1C` (stereo unspecified) was run?
The INHIBITION was 20%.

Which INHIBITION does the source give for `O=C(CCc1nc(Cl)n[nH]1)NC1CCCN(C2Cc3ccccc3C2)C1` (stereo unspecified) here?
Its INHIBITION is 35.1%.

How did the INHIBITION turn out when `Cc1csc(CN2CC(CO)Oc3ccccc32)n1` (stereo unspecified) was run?
The INHIBITION was 24.3%.

For `CC(C(=O)Nc1ccc(N2CCCC2)nc1)n1cccn1` (stereo unspecified), which INHIBITION is on record?
Its INHIBITION is 9.54%.

For `CCNc1nc2cn(-c3ccc(CC)cc3)c(=O)c-2c[nH]1`, which INHIBITION is on record?
Its INHIBITION is -14.245%.

For `CCc1noc(C(C)N2CCN(CCN3CCCC3=O)CC2)n1` (stereo unspecified), which INHIBITION is on record?
The INHIBITION was -0.113%.

How did the INHIBITION turn out when `CC(Cn1cccn1)NCc1nc(-c2ccccn2)no1` (stereo unspecified) was run?
Its INHIBITION is -62.7%.

For `COc1cc(CN2CCCCCC2c2cccs2)cc(OC)c1O` (stereo unspecified), which INHIBITION is on record?
The INHIBITION was 50.8%.
